Results reported in PubChem BioAssay.
Unmarked numbers belong to inactive results. For part of these data: Measured potencies and affinities stand elsewhere. Calls of active or inactive are those of the source. Unless noted, no rule for the calls is given here.

How the values were obtained:
[1] = antimalarial activity against Dd2 strain (AID 2302;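 active = growth inhibition above 50% at the single 2 µM test dose, taken to imply half-maximal potency below 2 µM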;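 also: 0% = DMSO untreated growth and 100% = chloroquine plus artemisinin killed control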); conditions: P. falciparum Dd2 in RBCs, LDH growth readout, 72 h; at 2 µM; stronger effect = higher value
[2] = human hepatoma cell viability loss – ATP luminescence, cytotoxicity control for P. falciparum antimalarial project, primary screen (AID 2303;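 active = inhibition above 50%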;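 also: 0% = DMSO wells and 100% = digitonin-killed cells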); conditions: HepG2 viability, 24-48 h, at 10 µM, stronger effect = higher value
[3] = target: L-lactate dehydrogenase (Plasmodium falciparum (isolate CDC / Honduras)) (UniProt Q27743); assay: PfLDH activity inhibition – cell lysate, 3D7 strain, counter-screen for P. falciparum growth inhibition project (AID 2304);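 also: 0% = vehicle and 100% = reference inhibitor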; conditions: P. falciparum 3D7 crude extract, LDH APAD/NBT absorbance; at 2 µM; stronger effect = higher value
[4] = inhibition of 3D7 malaria parasite growth – strain 3D7 (AID 2306);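 also: 0% = DMSO wells and 100% = chloroquine plus artemisinin control wells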; conditions: P. falciparum 3D7 erythrocytic growth, LDH absorbance, 72 h; at 2 µM; stronger effect = higher value
[5] = target: Calcium-dependent protein kinase 1 (Plasmodium falciparum (isolate 3D7)) (UniProt P62344); assay: PfCDPK1 kinase inhibitors, biochemical, TCAMS library (AID 1159585; cut-off not given, nearly all actives have IC50 up to about 0.98 µM;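 also: inhibitors leave more ATP so luminescence rises with inhibition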); conditions: recombinant PfCDPK1, Kinase-Glo ATP depletion luminescence
[6] = target: Plasmodium falciparum protein kinase 6 (PK6, PF3D7_1337100) (UniProt Q8IDW1); assay: PfPK6 kinase inhibitors, biochemical, TCAMS library (AID 1159586); conditions: recombinant PfPK6, Kinase-Glo ATP depletion luminescence
[7] = target: Protein kinase 7 (PK7), Plasmodium falciparum 3D7 (PF3D7_0213400) (UniProt Q7YTF7); assay: inhibition of Plasmodium PK7 catalytic activity – biochemical, TCAMS antimalarial set, Kinase-Glo luminescence (AID 1159587); conditions: recombinant PfPK7, Kinase-Glo ATP depletion luminescence
[8] = target: Calcium-dependent protein kinase 4 (Plasmodium falciparum (isolate 3D7)) (UniProt Q8IBS5); assay: PfCDPK4 kinase inhibitors, biochemical, TCAMS library (AID 1159588; cut-off not given, nearly all actives have IC50 up to about 0.91 µM); conditions: recombinant PfCDPK4, Kinase-Glo ATP depletion luminescence
Sequence of Calcium-dependent protein kinase 4 (Plasmodium falciparum (isolate 3D7)) (Q8IBS5 whole entry, looked up): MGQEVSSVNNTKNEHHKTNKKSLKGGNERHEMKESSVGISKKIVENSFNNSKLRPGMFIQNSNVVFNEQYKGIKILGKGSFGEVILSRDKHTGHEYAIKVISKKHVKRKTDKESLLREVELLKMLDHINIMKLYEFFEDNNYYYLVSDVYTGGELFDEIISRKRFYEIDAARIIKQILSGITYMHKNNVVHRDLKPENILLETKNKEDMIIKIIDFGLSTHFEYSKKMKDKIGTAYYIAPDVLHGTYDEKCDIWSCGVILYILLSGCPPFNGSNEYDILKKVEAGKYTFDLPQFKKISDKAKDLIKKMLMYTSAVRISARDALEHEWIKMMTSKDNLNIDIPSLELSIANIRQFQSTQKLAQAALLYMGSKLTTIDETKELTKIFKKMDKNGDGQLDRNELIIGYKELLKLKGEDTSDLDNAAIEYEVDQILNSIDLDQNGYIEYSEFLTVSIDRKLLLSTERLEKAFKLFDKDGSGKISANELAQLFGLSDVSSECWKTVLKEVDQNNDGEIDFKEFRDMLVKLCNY

Sequence of L-lactate dehydrogenase (Plasmodium falciparum (isolate CDC / Honduras)) (Q27743 whole entry, looked up): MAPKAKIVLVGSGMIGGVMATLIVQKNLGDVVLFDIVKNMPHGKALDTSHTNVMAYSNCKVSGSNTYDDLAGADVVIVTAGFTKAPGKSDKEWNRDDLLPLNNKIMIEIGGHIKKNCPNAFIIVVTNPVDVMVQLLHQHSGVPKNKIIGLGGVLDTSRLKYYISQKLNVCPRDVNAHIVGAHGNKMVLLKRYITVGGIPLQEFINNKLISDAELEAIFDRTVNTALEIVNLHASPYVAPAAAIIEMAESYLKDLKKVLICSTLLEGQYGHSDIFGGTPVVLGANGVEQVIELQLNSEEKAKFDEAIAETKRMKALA
Sequence of Calcium-dependent protein kinase 1 (Plasmodium falciparum (isolate 3D7)) (P62344 whole entry, looked up): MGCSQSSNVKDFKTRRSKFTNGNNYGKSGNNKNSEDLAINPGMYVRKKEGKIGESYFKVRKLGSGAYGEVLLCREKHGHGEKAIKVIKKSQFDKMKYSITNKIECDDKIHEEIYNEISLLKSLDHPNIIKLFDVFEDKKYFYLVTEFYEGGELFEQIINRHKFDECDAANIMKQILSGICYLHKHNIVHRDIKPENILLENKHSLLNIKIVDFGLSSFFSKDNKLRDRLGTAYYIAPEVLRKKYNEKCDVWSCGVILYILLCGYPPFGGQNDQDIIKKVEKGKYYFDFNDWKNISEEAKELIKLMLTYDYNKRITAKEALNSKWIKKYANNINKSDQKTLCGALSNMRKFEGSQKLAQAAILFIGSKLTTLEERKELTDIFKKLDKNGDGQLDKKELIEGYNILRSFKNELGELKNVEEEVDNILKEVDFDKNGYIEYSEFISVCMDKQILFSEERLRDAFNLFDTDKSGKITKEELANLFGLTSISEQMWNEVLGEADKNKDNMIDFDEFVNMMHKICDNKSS
Sequence of Plasmodium falciparum protein kinase 6 (PK6, PF3D7_1337100) (Q8IDW1 1-305): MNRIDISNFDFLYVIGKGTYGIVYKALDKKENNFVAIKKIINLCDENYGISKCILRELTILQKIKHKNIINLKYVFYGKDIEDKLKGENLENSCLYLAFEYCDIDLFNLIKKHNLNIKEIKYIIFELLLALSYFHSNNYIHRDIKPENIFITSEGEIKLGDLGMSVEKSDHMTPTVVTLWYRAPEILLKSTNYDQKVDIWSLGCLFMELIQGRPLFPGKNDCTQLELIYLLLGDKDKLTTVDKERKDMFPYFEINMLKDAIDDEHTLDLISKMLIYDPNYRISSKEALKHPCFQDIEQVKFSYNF
Sequence of Protein kinase 7 (PK7), Plasmodium falciparum 3D7 (PF3D7_0213400) (Q7YTF7 1-343): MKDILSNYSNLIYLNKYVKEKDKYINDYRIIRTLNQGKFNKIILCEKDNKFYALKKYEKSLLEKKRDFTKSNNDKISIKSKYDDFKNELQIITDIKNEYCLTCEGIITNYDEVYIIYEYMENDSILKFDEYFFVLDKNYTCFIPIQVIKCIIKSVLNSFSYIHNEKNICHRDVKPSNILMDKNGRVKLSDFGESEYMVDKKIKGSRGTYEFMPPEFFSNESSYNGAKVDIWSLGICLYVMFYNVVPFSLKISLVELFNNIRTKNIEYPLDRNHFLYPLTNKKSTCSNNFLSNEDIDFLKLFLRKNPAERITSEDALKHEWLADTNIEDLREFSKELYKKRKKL

| SMILES | growth inhibition [1] | inhibition [2] | inhibition [3] | growth inhibition [4] | outcome [5] | outcome [6] | outcome [7] | outcome [8] |
| --- | --- | --- | --- | --- | --- | --- | --- | --- |
| Cn1nccc1C(=O)NCCNCc1cccc(-c2cccc(-c3nc4ccc(C(F)(F)F)cc4[nH]3)c2)c1 | 99% (active) | 39% | -7% | 102% (active) | inactive | inactive | inactive | inactive |
| COc1nc2c(CCN3CCC(NCc4ccc5c(n4)NC(=O)CO5)CC3)c(Cl)cnc2cc1F | 40% | 17% | -9% | 99% (active) | inactive | inactive | inactive | inactive |
| FC(F)(F)c1ccc2nc(-c3ccc(-c4ccc(CN5CCN(c6ccncc6)CC5)cc4)s3)[nH]c2c1 | 50% (active) | 97% (active) | 2% | 100% (active) | inactive | inactive | inactive | inactive |
| Nc1ncc(OC2CCCCC2)c(N)n1 | -1% | -4% | -1% | 94% (active) | inactive | inactive | inactive | inactive |
| CC(C)c1ccc(-c2noc(SCC(=O)N(C)c3ccc(F)cc3)n2)cc1 | 77% (active) | 7% | 3% | 84% (active) | inactive | inactive | inactive | inactive |
| Cc1cc(C)cc(NC(=S)NCCCCN2CCN(c3cccc(Cl)c3)CC2)c1 | 13% | 11% | 3% | 88% (active) | inactive | inactive | inactive | inactive |
| O=C(Nc1cccc(-c2cc(-c3c(Cl)cccc3Cl)no2)c1)c1cnc2ccccc2c1 | 34% | -6% | -3% | 87% (active) | inactive | inactive | inactive | inactive |
| Cc1cccc2[nH]c(-c3cccc(-c4cccc(CNCc5cnn(-c6ccccc6)n5)c4)c3)nc12 | 38% | 12% | 1% | 99% (active) | inactive | inactive | inactive | inactive |
| CCOC(=O)c1c(CSc2ccccc2)oc2cc(CN(C)C)c(O)c(Cl)c12 | 70% (active) | 12% | -4% | 99% (active) | inactive | inactive | inactive | inactive |
| CC(=O)Nc1ccc(S(=O)(=O)Nc2c(C)cc(Cc3cnc(N)nc3N)cc2C)cc1 | -1% | 6% | 5% | 94% (active) | inactive | inactive | inactive | inactive |
| FC(F)(F)c1ccc2nccc(NN=Cc3cccnc3)c2c1 | 40% | -9% | -8% | 101% (active) | inactive | inactive | inactive | inactive |
| Cc1c(Cc2ccccc2Cl)cnc2nc(N)nc(N)c12 | 96% (active) | 67% (active) | -2% | 91% (active) | inactive | inactive | inactive | inactive |
| COC(=O)c1cccc(CNCc2cccc(-c3ccc(-c4nc5c(C)cccc5[nH]4)cc3)c2)c1 | 52% (active) | 3% | 2% | 102% (active) | inactive | inactive | inactive | inactive |
| O=C(NCCSCc1c(F)cccc1Cl)c1cnc2c(c1)nc(-c1cnc(-c3ccccc3)[nH]1)n2CCc1cnc[nH]1 | 45% | 10% | 0% | 93% (active) | inactive | inactive | inactive | inactive |
| O=C(NCCCCN1CCC(c2nc3ccccc3s2)CC1)c1cc2ccccc2[nH]1 | 64% (active) | 43% | -5% | 86% (active) | inactive | inactive | inactive | inactive |
| O=C1C2C(C(=O)N1c1ccccc1)[C@H]1S[C@@H]2c2c1ccc1ccccc21 (some centres not stated) | 7% | -5% | -1% | 96% (active) | inactive | inactive | inactive | inactive |
| O=C(Nc1ccc(-c2nc3ccccc3[nH]2)cc1)C1CCCN(CC2CC2)C1 (configuration not stated) | 8% | 6% | 0% | 89% (active) | inactive | inactive | inactive | inactive |
| O=c1ccc(CNc2nc(NCCc3ccccc3)nc3ccc(Cl)cc23)c[nH]1 | 16% | 9% | 2% | 99% (active) | inactive | inactive | inactive | inactive |
| NC1=NC(C=Cc2ccccc2)N(OCCCCCCON2C(N)=NC(N)=NC2C=Cc2ccccc2)C(N)=N1 (configuration not stated) | 94% (active) | 17% | 3% | 97% (active) | inactive | inactive | inactive | inactive |
| COc1ccc(CNCCCCCCNCCc2ccc(Cl)cc2)cc1OC | 0% | 21% | 0% | 96% (active) | inactive | inactive | inactive | inactive |

| SMILES | growth inhibition [1] | inhibition [2] | inhibition [3] | growth inhibition [4] | outcome [5] | outcome [6] | outcome [7] | outcome [8] |
| --- | --- | --- | --- | --- | --- | --- | --- | --- |
| CC(=O)Oc1cc(C)ccc1C1CCN(CCCCNC(=O)c2ccc(NC(=O)c3ccc(Cl)cc3)cc2)CC1 | 57% (active) | 12% | -5% | 100% (active) | inactive | inactive | inactive | inactive |
| O=c1cc(NCCCNC2CCOc3c(Cl)cccc32)[nH]c2ccccc12 (configuration not stated) | 27% | -3% | 3% | 96% (active) | inactive | inactive | inactive | inactive |
| Cc1cccc2[nH]c(-c3cccc(-c4cccc(NC(=O)Nc5cccc(C#N)c5)c4)c3)nc12 | 99% (active) | 22% | 6% | 101% (active) | inactive | inactive | inactive | inactive |
| COc1ccc(-c2cc(C(=O)N[C@@H](CC3CCCCC3)C(=O)NCCN3CCCC3)ccc2O)cc1 | 12% | 12% | 2% | 90% (active) | inactive | inactive | inactive | inactive |
| CC(C)Cn1c(Sc2ccc(C#N)c([N+](=O)[O-])c2)nnc1-c1ccccc1 | 12% | 17% | 2% | 83% (active) | inactive | inactive | inactive | inactive |
| NC(N)=NN=Cc1c2ccccc2c(Cl)c2c(Cl)cccc12 | 72% (active) | 71% (active) | -3% | 91% (active) | inactive | inactive | inactive | inactive |
| CN1CCCC1CCNc1ncc2c(-c3ccc(NC(=O)Nc4cc(C(F)(F)F)ccc4F)cc3)nn(C)c2n1 (configuration not stated) | 72% (active) | 74% (active) | 0% | 96% (active) | inactive | inactive | inactive | inactive |
| CN1CCN(c2ccnc3ccc(NC(=O)Nc4c(Cl)cccc4Cl)cc23)CC1 | 12% | 11% | -1% | 96% (active) | inactive | inactive | inactive | inactive |
| O=C(Nc1ccc(Oc2ccccc2)cc1)N(Cc1ccc(-c2ccc(CN3CCNCC3)cc2)cc1)C1CCN(Cc2ccccc2)CC1 | 73% (active) | 31% | -1% | 101% (active) | inactive | inactive | inactive | inactive |
| CN1CCCC(OC(=O)c2ccccc2)C1 (configuration not stated) | -2% | 4% | -5% | 100% (active) | inactive | inactive | inactive | inactive |
| COc1cc(-n2c(CN3CCCC3)nc3cc(-c4ccc(Cl)cc4)sc3c2=O)ccc1OCCN1CCCC1 | 90% (active) | 66% (active) | -5% | 94% (active) | inactive | inactive | inactive | inactive |
| Clc1ccc(-c2ccc(CNCCCN3CCCC3)cc2)cc1 | 21% | 47% | -5% | 91% (active) | inactive | inactive | inactive | inactive |
| O=C(Nc1ccc(C(F)(F)F)cc1)c1ccc(S(=O)(=O)NC2CCCN(CC3CCCCC3)C2)cc1 (configuration not stated) | -1% | 45% | -5% | 99% (active) | inactive | inactive | inactive | inactive |
| COc1ccccc1CCNC(=O)c1cc(Br)cc(N2CCN(c3ccncc3)CC2)c1 | 32% | 38% | 4% | 84% (active) | inactive | inactive | inactive | inactive |
| CCOc1ccccc1CNc1nccc(NCCc2cn(C)c3ccccc23)n1 | 62% (active) | 27% | -4% | 98% (active) | inactive | inactive | inactive | inactive |
| CCN(CC)CCCC(C)Nc1ccnc2[nH]c3ccccc3c12 (configuration not stated) | 38% | 0% | 6% | 82% (active) | inactive | inactive | inactive | inactive |
| NC1=NC2(CCCCC2)N(OCCOc2ccc(Cc3ccccc3)cc2)C(N)=N1 | 22% | 34% | 2% | 86% (active) | inactive | inactive | inactive | inactive |
| CN1CCCC(CN2CCN(Cc3cccc(-c4ccc(-c5nc6ccc(F)cc6[nH]5)cc4)c3)CC2)C1 (configuration not stated) | 100% (active) | 78% (active) | -1% | 101% (active) | inactive | inactive | inactive | inactive |
| CC(C)Cc1cn(-c2nc(C(=N)N)cs2)c2cc(Cl)ccc12 | 98% (active) | 98% (active) | -1% | 100% (active) | inactive | inactive | inactive | inactive |
